Data published in PubChem BioAssay (NCI).
The panel holds about 83,000 compounds, 20% with a hit somewhere; the sample as a whole holds those more often.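 Single-concentration screen, 48 h exposure, 96-well plates. Endpoint: percent growth. Below 10 = active.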 Calls of active or inactive are those of the source.

Tests used:
Test in all cases: NCI-60 one-dose screen, 48 h (100 = growth as untreated, 0 = no growth, -100 = all killed)
NCI-H226 lung = conditions: 10 µM unless noted
NCI-H322M lung = conditions: 10 µM unless noted
HOP-62 NSCLC = conditions: 10 µM unless noted
NCI-H460 lung = conditions: 10 µM unless noted
NCI-H522 lung = conditions: 10 µM unless noted
A549/ATCC NSCLC = conditions: 10 µM unless noted
786-0 renal = conditions: 10 µM unless noted
COLO 205 colon = conditions: 10 µM unless noted
DU-145 prostate = conditions: 10 µM unless noted
K-562 leukemia = conditions: 10 µM unless noted
MDA-MB-231 breast = conditions: 10 µM unless noted
RXF 393 renal = conditions: 10 µM unless noted
SF-268 CNS = conditions: 10 µM unless noted
SF-295 CNS = conditions: 10 µM unless noted
SF-539 CNS = conditions: 10 µM unless noted
UACC-257 melanoma = conditions: 10 µM unless noted
M14 melanoma = conditions: 10 µM unless noted
MALME-3M melanoma = conditions: 10 µM unless noted
HOP-92 NSCLC = conditions: 10 µM

Measured: growth

CCO/C=N/C1=C(C#N)C(c2ccc(F)cc2)c2sc3c(CC)cccc3c2O1 (stereo not given)
inactive: NCI-H226 lung 51.6% | NCI-H322M lung 42.6% | HOP-62 NSCLC 48.6% | A549/ATCC NSCLC 24.6% | 786-0 renal 26.3% | COLO 205 colon 12.6% | DU-145 prostate 19.3% | MDA-MB-231 breast 29.7% | SF-268 CNS 47.5% | UACC-257 melanoma 69.5%
active: NCI-H460 lung 3.42% | NCI-H522 lung 8.86% | K-562 leukemia 8.58% | RXF 393 renal -20.6% | SF-295 CNS -6.92% | SF-539 CNS -12.7% | M14 melanoma 8.85%

C#CC(=O)N(c1ccc(OC)cc1OC)C(C(=O)NCC(=O)OCC)c1cccs1 (stereo not given)
active: NCI-H522 lung -72.2% | 786-0 renal -75.2% | K-562 leukemia 3.23% | MALME-3M melanoma -61.8% | SF-268 CNS -23.1% | SF-295 CNS -67.9% | SF-539 CNS -86%
inactive: NCI-H226 lung 93.3% | NCI-H322M lung 94.4% | HOP-62 NSCLC 102% | NCI-H460 lung 82.2% | A549/ATCC NSCLC 94.4% | DU-145 prostate 33.2% | MDA-MB-231 breast 22.4% | RXF 393 renal 56.5% | UACC-257 melanoma 86.6% | M14 melanoma 80.9%

CCCSc1nc(Nc2ccc(/C(C)=N\NC(N)=S)cc2)c(C#N)c(-c2ccccc2)n1
inactive: NCI-H322M lung 84.3% | HOP-62 NSCLC 84.2% | NCI-H460 lung 32.7% | NCI-H522 lung 85.2% | A549/ATCC NSCLC 43.7% | 786-0 renal 60.3% | COLO 205 colon 79.9% | DU-145 prostate 66.3% | K-562 leukemia 56.5% | MALME-3M melanoma 97.9% | MDA-MB-231 breast 72.9% | SF-268 CNS 103% | SF-295 CNS 51.8% | SF-539 CNS 36.4% | UACC-257 melanoma 105% | M14 melanoma 99.6%
active: HOP-92 NSCLC -8.02% | RXF 393 renal -4.63%

COC(=O)c1ccc(NC2=C/C(=N/S(=O)(=O)c3ccc(C(=O)O)cc3)c3ccccc3C2=O)cc1
inactive: NCI-H226 lung 32.7% | NCI-H322M lung 107% | HOP-62 NSCLC 88.2% | NCI-H460 lung 96.3% | NCI-H522 lung 81.7% | A549/ATCC NSCLC 98.7% | COLO 205 colon 115% | SF-268 CNS 37.7% | SF-295 CNS 91.5% | M14 melanoma 67.4%
active: 786-0 renal 9.38% | DU-145 prostate 7.85% | K-562 leukemia 0.527% | MALME-3M melanoma -89.3% | MDA-MB-231 breast -21.6% | RXF 393 renal -14.6% | SF-539 CNS -83.1% | UACC-257 melanoma -6.94%

CCCC(=O)NC(c1cccnc1)c1cc(C(C)(C)C)c2cccnc2c1O (stereo not given)
active: NCI-H522 lung 7.22% | 786-0 renal 2.54% | UACC-257 melanoma 4.98% | M14 melanoma 3.19%
inactive: NCI-H226 lung 12.7% | NCI-H322M lung 33.6% | HOP-62 NSCLC 25.9% | A549/ATCC NSCLC 18.2% | COLO 205 colon 20.3% | DU-145 prostate 31.8% | K-562 leukemia 12.5% | MALME-3M melanoma 25% | MDA-MB-231 breast 34.6% | RXF 393 renal 53.6% | SF-268 CNS 24.2% | SF-295 CNS 17% | SF-539 CNS 13.4%

COc1cc(-c2nn(C(C)(C)C)cc2-c2ccnc(NCCCNS(=O)(=O)c3ccccc3)n2)ccc1Cl
active: RXF 393 renal -1.53%
inactive: NCI-H226 lung 66% | NCI-H322M lung 87.2% | HOP-62 NSCLC 72.8% | NCI-H460 lung 71.1% | HOP-92 NSCLC 71.9% | A549/ATCC NSCLC 51.4% | 786-0 renal 77.7% | COLO 205 colon 101% | DU-145 prostate 67.2% | K-562 leukemia 40.7% | MALME-3M melanoma 84% | MDA-MB-231 breast 49.3% | SF-268 CNS 58.2% | SF-295 CNS 83.1% | SF-539 CNS 83.7% | UACC-257 melanoma 95.1% | M14 melanoma 96.1%

Fc1ccc(-c2cc3nc(C(Cl)Cl)nc(-c4ccc(F)cc4)n3n2)cc1
active: NCI-H322M lung -30.3% | HOP-62 NSCLC -27.6% | NCI-H460 lung -52.9% | NCI-H522 lung 0.105% | A549/ATCC NSCLC -26.8% | COLO 205 colon -70.2% | DU-145 prostate -18.4% | MALME-3M melanoma 9.81% | MDA-MB-231 breast 5.31% | RXF 393 renal -58.1% | SF-295 CNS 8.01% | M14 melanoma -4.2%
inactive: NCI-H226 lung 79.1% | 786-0 renal 51.4% | K-562 leukemia 14.3% | SF-268 CNS 23.2% | SF-539 CNS 21.3% | UACC-257 melanoma 20.5%

COC(=O)c1[nH]nc2c1C1(C(=O)c3cccc4cccc1c34)C(C#N)=C(N)O2 (stereo not given)
inactive: NCI-H226 lung 91.8% | NCI-H322M lung 94.1% | HOP-62 NSCLC 97.5% | NCI-H522 lung 100% | A549/ATCC NSCLC 98.2% | 786-0 renal 99.5% | COLO 205 colon 110% | DU-145 prostate 104% | K-562 leukemia 91.2% | MALME-3M melanoma 103% | MDA-MB-231 breast 91.4% | RXF 393 renal 93.5% | SF-268 CNS 84.1% | SF-295 CNS 104% | SF-539 CNS 101% | UACC-257 melanoma 103% | M14 melanoma 108%

C=C=COc1cccc(/C(N)=N/C(N)=N/c2nc3ccccc3s2)c1
inactive: NCI-H226 lung 83.7% | NCI-H322M lung 103% | HOP-62 NSCLC 101% | NCI-H460 lung 93.9% | NCI-H522 lung 97% | A549/ATCC NSCLC 104% | 786-0 renal 90.3% | COLO 205 colon 112% | DU-145 prostate 101% | K-562 leukemia 23.5% | MALME-3M melanoma 93% | MDA-MB-231 breast 76.2% | RXF 393 renal 104% | SF-268 CNS 78.1% | SF-295 CNS 110% | SF-539 CNS 70.4% | UACC-257 melanoma 104% | M14 melanoma 67.9%

NS(=O)(=O)c1ccc(Nc2nc(SCc3ccccc3)nc3ccccc23)cc1
inactive: NCI-H226 lung 76.8% | HOP-62 NSCLC 86.2% | NCI-H460 lung 45.1% | HOP-92 NSCLC 55.4% | NCI-H522 lung 81.3% | A549/ATCC NSCLC 52.6% | 786-0 renal 40.3% | COLO 205 colon 79.6% | DU-145 prostate 61.7% | K-562 leukemia 14.4% | MALME-3M melanoma 81.7% | MDA-MB-231 breast 53.9% | RXF 393 renal 45.5% | SF-268 CNS 73.2% | SF-295 CNS 59.9% | SF-539 CNS 48.8% | UACC-257 melanoma 92.8% | M14 melanoma 75%

O=C(CCn1cc[n+](CC(=O)c2ccc(-c3ccccc3)cc2)c1)Nc1cccc2cccnc12
inactive: NCI-H226 lung 83.3% | NCI-H322M lung 92.2% | HOP-62 NSCLC 102% | NCI-H460 lung 91.9% | NCI-H522 lung 48% | A549/ATCC NSCLC 94.4% | 786-0 renal 97.7% | COLO 205 colon 72.8% | DU-145 prostate 90.9% | K-562 leukemia 45.9% | MDA-MB-231 breast 65.1% | RXF 393 renal 90.5% | SF-268 CNS 72.2% | SF-295 CNS 100% | SF-539 CNS 80.8% | UACC-257 melanoma 40.9% | M14 melanoma 82.3%

NS(=O)(=O)c1ccc(Nc2cc(-c3ccccc3)nc(SCC(=O)c3ccccc3)n2)cc1
inactive: NCI-H226 lung 92.8% | NCI-H322M lung 90.4% | HOP-62 NSCLC 106% | NCI-H460 lung 103% | NCI-H522 lung 98.6% | A549/ATCC NSCLC 98.8% | 786-0 renal 96.9% | COLO 205 colon 116% | DU-145 prostate 103% | K-562 leukemia 98.1% | MALME-3M melanoma 93% | MDA-MB-231 breast 92.9% | RXF 393 renal 94.9% | SF-268 CNS 97.1% | SF-295 CNS 99.6% | SF-539 CNS 101% | UACC-257 melanoma 99% | M14 melanoma 98.4%

Nc1cc(-c2c[nH]c3ccc(Br)cc23)nc2cc(-c3c[nH]c4ccc(Br)cc34)nn12
active: NCI-H460 lung -24.8% | HOP-92 NSCLC -12.1% | NCI-H522 lung -64% | 786-0 renal -50.3% | COLO 205 colon -50.5% | K-562 leukemia 1.82% | MDA-MB-231 breast 7.95% | SF-295 CNS 6.52% | SF-539 CNS -4.74% | M14 melanoma -52.1%
inactive: NCI-H226 lung 55.3% | HOP-62 NSCLC 40% | A549/ATCC NSCLC 17.7% | DU-145 prostate 24.2% | MALME-3M melanoma 45.6% | RXF 393 renal 28.4% | SF-268 CNS 27.8% | UACC-257 melanoma 65%

COc1ccc(-c2nc(C(Cl)Cl)nc3cc(-c4ccccc4)nn23)cc1
active: NCI-H322M lung -33.8% | HOP-62 NSCLC -11.5% | NCI-H460 lung -75.9% | NCI-H522 lung -59.4% | A549/ATCC NSCLC -42.9% | COLO 205 colon -74.6% | DU-145 prostate -26.7% | K-562 leukemia 7.86% | MALME-3M melanoma -44.9% | MDA-MB-231 breast 6.65% | RXF 393 renal -82.1% | SF-295 CNS 9.62% | UACC-257 melanoma 4.58% | M14 melanoma -69%
inactive: NCI-H226 lung 63.2% | 786-0 renal 68.8% | SF-268 CNS 14.2% | SF-539 CNS 35.5%

Nc1nc(N)c2c(n1)NC(c1ccc(Cl)cc1)CC(c1ccc(Nc3nc(NCCO)nc(N4CCOCC4)n3)cc1)=N2 (stereo not given)
inactive: NCI-H226 lung 82% | NCI-H322M lung 95.5% | HOP-62 NSCLC 80.2% | NCI-H460 lung 79.8% | NCI-H522 lung 65.8% | A549/ATCC NSCLC 86.3% | 786-0 renal 67.8% | DU-145 prostate 86.1% | K-562 leukemia 31.1% | MDA-MB-231 breast 80.5% | RXF 393 renal 61.2% | SF-268 CNS 61.8% | SF-295 CNS 76.2% | SF-539 CNS 78.4% | UACC-257 melanoma 84.6% | M14 melanoma 88.1%

Cc1ccc(-n2cc(/C=N/NC(=O)c3nc(N)n[nH]3)c(-c3ccc(S(C)(=O)=O)cc3)n2)cc1
inactive: NCI-H322M lung 104% | HOP-62 NSCLC 98.6% | NCI-H460 lung 103% | HOP-92 NSCLC 94.2% | NCI-H522 lung 92.3% | A549/ATCC NSCLC 104% | 786-0 renal 98.6% | COLO 205 colon 105% | DU-145 prostate 100% | K-562 leukemia 52.7% | MALME-3M melanoma 85.3% | MDA-MB-231 breast 96% | RXF 393 renal 117% | SF-268 CNS 99.4% | SF-295 CNS 104% | SF-539 CNS 99.7% | UACC-257 melanoma 99.3%
